Bioassay records deposited in PubChem BioAssay by National Center for Advancing Translational Sciences (NCATS).
SW480 rereplic: DNA re-replication induction in SW480 cells; SW480 DNA re-replication, Hoechst DNA content imaging, 48 h; Potency, µM (series often up to 46.1 µM), inactives show top-dose re-replication activation, most hits filed as activators; hit rate 1.8% among 340,000; also: % of control where 0% means no effect; nearly all actives have a fitted effect of over 55% in size
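Treated cells incubate 48 hr (37 C, 5% CO2), are stained 40 min with Hoechst, and nuclear fluorescence is enumerated; a rise in nuclei with high DNA signal marks re-replication.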
HT1080NT lethal: kills 2HG-producing HT-1080-NT fibrosarcoma cells; hit rate 1.6% among 360,000; HT-1080-NT fibrosarcoma viability, CellTiter-Glo ATP luminescence, 48 h; Potency, µM (doses to about 46.1 µM), for inactives: at the top dose activity, negative = less viability, most hits filed as cytotoxic;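 also: NT is the 2HG producing partner of a matched IDH1 knockdown line; 0% = DMSO-treated cells and -100% = media-only wells without cells; nearly all actives have a fitted effect of over 55% in size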
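750 cells/well, RPMI + 5% FBS; 2 h settle, compound pin-transfer, 48 h at 37 degrees C. CellTiter-Glo 10 min RT, luminescence. Normalized to DMSO and media-only wells.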
MCF10A rerep: induces DNA re-replication in MCF 10a normal breast cells | MCF 10A DNA re-replication, Hoechst nuclear intensity, 48 h | Potency, µM (top dose mostly 46.1 µM), for the others: top-dose activity, positive = re-replication, hits mostly activators | hit rate 2.9% among 350,000; also: % of control where 0% means no effect; nearly all actives have a fitted effect of over 50% in size
KB-3-1 cytotox: kills parental KB-3-1 adenocarcinoma cells. KB-3-1 viability, CellTiter-Glo ATP luminescence, 72 h. Potency, µM (titrated, usually from 46.1 µM), hits mostly cytotoxic. hit rate 1.4% among 400,000; also: % is scaled to controls: 0 for no effect and ±100 for the full control effect; nearly all actives have a fitted effect of over 60% in size
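Viability of parental KB-3-1 cells, measured by CellTiter-Glo luminescence, followed a 72 h incubation at 37 °C with pinned compounds in phenol-red-free DMEM containing 10% FBS.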
KB-V1 MDR tox: kills drug-selected multidrug resistant KB-V1 cells; Potency, µM (highest dose often 46.1 µM), usual class: cytotoxic; hit rate 3.4% among 400,000; KB-V1 MDR cells viability, CellTiter-Glo, 72 h; also: % is scaled to controls: 0 for no effect and ±100 for the full control effect; nearly all actives have a fitted effect of over 60% in size
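Compound-treated KB-V1 multidrug-resistant cells, 72 h, 37 degrees C; viability by CellTiter-Glo. Fitted qHTS curves give the values.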
HT1080 IDH1KD tx: kills HT-1080 cells with IDH1 knockdown. HT-1080 IDH1 knockdown viability, ATP luminescence, 48 h. Potency, µM (doses to about 46.1 µM), inactives show at the highest dose activity, negative = toxicity, usual class: cytotoxic. hit rate 2% among 360,000;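 also: 0% = DMSO wells and -100% = cell-free medium wells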
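Using the IDH1-knockdown HT-1080 line run in the same batch and compound series as the NT line, viability after 48 h at 37 °C was determined by CellTiter-Glo luminescence and expressed as % activity.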
Active calls of the source: *; i = inactive; u = inconclusive; x = no result given. Most compounds without a hit are left out; they make up all but 8% or so of the library. Calls follow the shape of the dose curve; as a rule, active = well fitted curve in the direction sought with a large enough effect; inconclusive = small, poorly fitted or top-dose-only effect, or another doubt; inactive = no such curve, though single readings can be large; an effect the other way counts as inactive or inconclusive. Potency is read from the fitted curve at half-maximal effect.

SMILES | SW480 rereplic | HT1080NT lethal | MCF10A rerep | KB-3-1 cytotox | KB-V1 MDR tox | HT1080 IDH1KD tx
Cc1cc(=O)n2[nH]cc(-c3ccccc3)c2n1 | -61% | -24% | 6% | i | i | -8%
COc1ccc(NC(=O)Nc2nccs2)cc1 | 12µM* | u | u | u | 7.3µM* | u
O=C1c2cc([N+](=O)[O-])ccc2-c2cc(Br)c(N=C(NO)C(F)(F)F)cc21 | u | -17% | 19% | u | u | -19%
CCN1CCN(c2oc(/C=C/c3ccccc3)nc2C#N)CC1 | u | 10% | 23µM* | i | i | -2%
COc1ccc(C(=O)N2CCCc3ccccc32)cc1OC | -9% | 17% | 9% | i | i | 8%
CCOC(=O)C(Nc1ccc2ccccc2c1)C(=O)OCC | 13µM* | -4% | 4.6µM* | i | i | 7%
CC(/C=N/Nc1nnc2c(n1)[nH]c1ccccc12)=C\c1ccco1 | 2% | 7% | 7% | i | i | -1%
Cc1ccccc1-c1ccc(Nc2ccc(N3CCOCC3)cc2)nn1 | -2% | -1% | 16% | i | 21µM* | -26%
Cc1cc(C(=O)N2CCN(C(c3ccccc3)c3ccccc3)CC2)on1 | -1% | -7% | -6% | u | i | -6%
O=C(CNCc1ccco1)Nc1ccc(N2CCCCCC2)cc1 | -8% | 4% | 13% | i | i | -15%
Cc1nn2c(NCCCn3ccnc3)cc(C(C)C)nc2c1-c1ccccc1 | -35% | 15µM* | -9% | i | u | u
CCN1CCN(c2nc(N)c([N+](=O)[O-])c(Nc3cccc(C)c3)n2)CC1 | -1% | 3% | 11% | u | 3.3µM* | 4%
Cc1occc1-c1nnc(SCC(=O)Nc2ccc(F)cc2)n1Cc1ccccc1 | 26% | 21µM* | u | u | 8.2µM* | u
Cn1c(=O)nc2n(Cc3ccccc3)c3cccc(Cl)c3cc-2c1=O | 1% | 15% | 2% | i | 21µM* | 20%
Cc1ccc(N(C)S(=O)(=O)c2cccc(C(=O)OCC(=O)N3CCCC(C)C3)c2)cc1 (stereo unspecified) | -5% | 8% | 9% | i | 21µM* | 9%
CCOC(=O)c1cc(CC)sc1NC(=O)c1cccc(N2C(=O)CCC2=O)c1 | -4% | 9% | -84% | i | i | 14%
CSc1ccc(/C=C/c2cc(=O)c3ccccc3[nH]2)cc1 | 13% | -9% | u | i | 3.7µM* | -14%
COc1ccc(-c2onc(C)c2-c2ccccc2)c(O)c1 | u | u | u | u | u | 16µM*
COc1ccc(N(CC(=O)Nc2ccc3c(c2)OCCO3)S(=O)(=O)c2c(C)noc2C)cc1 | 18% | -3% | u | u | 2.9µM* | u
CC1CCCCN1C(=O)CSc1nc2ccsc2c(=O)n1Cc1ccccn1 (stereo unspecified) | -12% | 9% | 2% | i | 18µM* | -7%
COc1cccc(/C=C2\SC(=O)NC2=O)c1OCc1ccc(C(=O)O)cc1 | -7% | 13% | 21% | i | i | 11%
Fc1ccccc1COc1ccc2ccccc2c1CNc1nn[nH]n1 | u | 13µM* | u | u | i | 16µM*
CC(=O)c1sc(NC(=O)c2cnc(Cl)c(Cl)c2)nc1C | -7% | 2% | 3% | i | i | 11%
O=C(CN(CC1CCCO1)C(=O)CNS(=O)(=O)c1ccc(Cl)cc1)NC1CCCC1 (stereo unspecified) | -4% | 1% | -23% | i | u | 3%
